Bioassay records as filed in PubChem.
KDM5B inhibitor – Primary screen for KDM5B Histone Demethylases FDH-coupled qHTS. Potency, µM (titrated, usually from 57.7 µM), most hits filed as inhibitors. 220,000 compounds, 2.6% hits. Lysine-specific demethylase 5B (Homo sapiens), Q9UGL1. AID 1347165, 2019. KDM5B demethylase, FDH-coupled NADH fluorescence (FDH is formaldehyde dehydrogenase); active means well fitted inhibition curve with a large enough effect; further: nearly all actives have a fitted effect of over 70% in size
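Compound dilutions met 200 nM (final) KDM5BΔAP for 10 min at room temperature before substrate addition. The substrate mix held 12.5 µM H3K4me3 with cofactors 25 µM α-ketoglutarate and 50 µM Fe²⁺. NADH signal gain over 30 min defined activity.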
Numbers stand for hits. This excerpt belongs to a sample that is enriched for hits.

`COCCNC(=O)c1ccc2c(c1)N(C)C(CC(=O)NCc1ccoc1)CO2` (stereo not given) gave KDM5B inhibitor 28µM.
COC(=O)Nc1cccc(C(=O)NCc2ccccc2)c1 was read as KDM5B inhibitor inactive.
Screening COc1ccc(C(=O)N2CCC(C3CCNC3)CC2)cc1F (stereo not given) returned KDM5B inhibitor inactive.
For CN(C)c1ccc(-c2nc(-c3nnn4c3COC(c3ccccc3Cl)C4)no2)cc1 (stereo not given) the results were KDM5B inhibitor 25µM.
For CCOC(=O)/C(C#N)=C(\C=C\c1ccccc1OC(F)F)c1ccccc1 the results were KDM5B inhibitor inactive.
For Cc1noc(C)c1CNC(=O)CC(C)(C)C the results were KDM5B inhibitor inactive.
For O=C(NCc1ccc(F)cc1F)c1cc2n(n1)CC(c1ccc(Cl)cc1)OC2 (stereo not given) the results were KDM5B inhibitor inactive.
Screening CCCC(C)(C)NC(=O)Cc1cc(OC)c(OC)c(OC)c1 returned KDM5B inhibitor inactive.
C[C@@]1(O)CCN(Cc2cccc(F)c2F)C[C@H]1N1CCCC1 was read as KDM5B inhibitor inactive.
COc1cccc2cc(C(=O)NCc3ccccc3)c(=O)oc12 was read as KDM5B inhibitor inactive.
Screening Cc1ccc(-c2nc3cnccn3c2NCCC(=O)NCc2ccco2)cc1 returned KDM5B inhibitor 28µM.
Cc1ccc(C)c(S(=O)(=O)NCCc2ccc(Cl)cc2)c1 was read as KDM5B inhibitor inactive.
CN(Cc1ccccc1C#N)Cc1ccccc1N1CCCCC1 was read as KDM5B inhibitor inactive.
CS(=O)(=O)N1CCOc2ccc(CCC(=O)NCC3CC3)cc2C1 was read as KDM5B inhibitor inactive.
`COc1ccc(Nc2ncc(-c3cnn(C)c3)c3c2OCC3)cc1` gave KDM5B inhibitor 35.5µM.
`O=C(CSc1ccc2c(c1)OCCO2)NC1c2ccccc2-c2ccccc21` gave KDM5B inhibitor inactive.
`O=C([C@@H]1C[C@H](F)CN1C(=O)c1cccc(F)c1)N1CCOCC1` gave KDM5B inhibitor inactive.
COc1ccc(C(=O)N2CCC[C@H]2c2nc(-c3ccc(C)cc3)no2)cc1F was read as KDM5B inhibitor inactive.
COc1cc(C(=O)COC(=O)CSc2cc(Cl)ccc2Cl)cc(OC)c1OC was read as KDM5B inhibitor inactive.
Screening O=C(NC1CCN(c2nc3ncccc3o2)CC1)C1CC1 returned KDM5B inhibitor 28µM.
`O=C(O)CNCc1cccc2ccccc12` gave KDM5B inhibitor inactive.
`O=C(NCC1CC1)c1cc(C2CC2)nc2onc(C3CCCNC3)c12` (stereo not given) gave KDM5B inhibitor 89µM.
For COc1ccc(N2CC3CCC(C2)N3Cc2cccc(-c3cccs3)c2)cc1 the results were KDM5B inhibitor inactive.
CC(N(C)CC(=O)NC(N)=O)C(C)(C)C (stereo not given) was read as KDM5B inhibitor inactive.
`COc1ccccc1-c1nnc(SCC(=O)Nc2ccc(N(C)C)cc2)n1-c1ccccc1` gave KDM5B inhibitor inactive.
`CC(NC(=S)NCc1ccc(F)cc1)c1ccncc1` (stereo not given) gave KDM5B inhibitor inactive.
CCN(CC)C(=O)C1CCN(C(=O)Cn2ccc3ccc(Cl)cc32)CC1 was read as KDM5B inhibitor inactive.
For Cc1cc(S(=O)(=O)N2CCN(C(=O)c3ccc(-n4cccc4)cc3)CC2)ccc1Br the results were KDM5B inhibitor inactive.
Screening COC(=O)c1ccc2c(c1)nc1n2[C@@H](CNC(=O)C2CC2)COC1 returned KDM5B inhibitor inactive.
Screening Cc1ccccc1CN1CCC(n2nccc2NC(=O)c2cccnc2)CC1 returned KDM5B inhibitor inactive.
For Cc1ccc(C(=O)N2CCC(n3c(C)cnc3-c3ccccc3)CC2)cn1 the results were KDM5B inhibitor inactive.
For COCCNC(=O)Cn1nc(C)c2sc(-c3ccccc3)nc2c1=O the results were KDM5B inhibitor 28µM.
For COc1ccc(NC(=O)N2CCN(S(=O)(=O)c3ccc4c(c3)NC(=O)C(C)O4)CC2)cc1 (stereo not given) the results were KDM5B inhibitor inactive.
For CCCCCC(=O)N[C@@H](Cn1ccc(=O)[nH]c1=O)C(=O)O the results were KDM5B inhibitor inactive.
Cc1ccc(-c2cnc(CCC(=O)NC3=NCCS3)o2)cc1C was read as KDM5B inhibitor inactive.
`CCONC(=O)COc1ccc(C#N)cc1` gave KDM5B inhibitor inactive.
`O=C(CCC(F)(F)F)NC1CC(=O)N(CCCc2ccccc2)C1` (stereo not given) gave KDM5B inhibitor inactive.
For COc1ccc(OC)c(NC(=O)c2c(C)oc3ccn(Cc4cccc(F)c4)c(=O)c23)c1 the results were KDM5B inhibitor 25µM.
Screening COc1ccc(CCNC(=O)CCc2c(C)nn(C)c2C)cc1OC returned KDM5B inhibitor inactive.
For Cc1ccc(Nc2nc(CSc3nnnn3C3CC3)cs2)cc1 the results were KDM5B inhibitor inactive.
For COc1cc(Nc2ccc3nnc(-c4ccccn4)n3n2)cc(OC)c1OC the results were KDM5B inhibitor inactive.
Screening CC(=O)N1CCC(C(=O)N[C@H]2CCN3C(=O)N(c4ccc(C)cc4)C(=O)[C@@H]3C2)CC1 returned KDM5B inhibitor inactive.
`Cc1ccc(C2=NC3(CCN(C(=O)c4cccc5[nH]ccc45)CC3)ON2)cc1` gave KDM5B inhibitor 32µM.
`CC(NC(=O)CSc1cc(C(=O)NC2CC2)c2ccccc2n1)C1CC1` (stereo not given) gave KDM5B inhibitor inactive.
Screening O=C(CSc1nnc2ccc(-c3ccccc3)nn12)NCc1ccc2c(c1)OCO2 returned KDM5B inhibitor inactive.
For O=C(c1nccc2ccccc12)N1CCC(N2C(=O)C(O)C23CCCCC3)CC1 (stereo not given) the results were KDM5B inhibitor inactive.
`COc1cccc(CCC(=O)NC(C)C(=O)N2CCN(c3ccccn3)CC2)c1` (stereo not given) gave KDM5B inhibitor 22µM.
Cc1ccc(-n2cccc2C=O)c(C)c1 was read as KDM5B inhibitor inactive.
For CC1Oc2ccc(-c3csc(NC(=O)c4ccco4)n3)cc2NC1=O (stereo not given) the results were KDM5B inhibitor inactive.
Screening COc1ccc(F)cc1-c1ccc(COc2ccc3c(cnn3CCC(=O)O)c2)cc1 returned KDM5B inhibitor inactive.
For O=C(CC[C@@H]1CNC(=O)[C@@H]2C[C@H](NCc3ccccn3)CN12)NCc1ccccc1 the results were KDM5B inhibitor 25µM.
`O=C(CCc1ccnc(N2CCCC2)c1)N1CCN(c2cccc(Cl)c2)CC1` gave KDM5B inhibitor 22µM.
`N#C/C(=C\c1cccn1-c1ccccc1)c1ccccc1` gave KDM5B inhibitor inactive.
COc1cccc(C(=O)N[C@@H]2CN(Cc3cccnc3)C[C@H]2CN(C)C)c1C was read as KDM5B inhibitor inactive.
For CC(C)c1nc(CNC(=O)c2ccc(NC3CCCCC3)nc2)no1 the results were KDM5B inhibitor 22µM.
For Cc1ccc(NC(=O)CC(C)(C(=O)O)c2ccccc2)c(F)c1 (stereo not given) the results were KDM5B inhibitor inactive.
For Cc1ccccc1CNC(=O)c1cc2cn(C(C)C)cc2s1 the results were KDM5B inhibitor 18µM.
`Cc1nc(-c2ccccc2)n(Cc2nc(-c3ccccc3)oc2C)c(=O)c1CCO` gave KDM5B inhibitor inactive.
`NC(=O)C1CN(CC(=O)Nc2cccc(Cl)c2)c2ccccc2O1` (stereo not given) gave KDM5B inhibitor inactive.
For Cc1cc(C(=O)NCC(F)(F)F)c2c(C3CCNC3)noc2n1 (stereo not given) the results were KDM5B inhibitor inactive.
